ELG1 DNA repair: ELG1-dependent DNA repair inhibition | hit rate 2.3% among 330,000 | Potency, µM (series often up to 46.1 µM), without a hit: at the top dose activity change, negative = inhibition, usual class: inhibitors | HEK293T ELG1-luciferase reporter, luminescence, 16 h; DNA damage induced by 5-fluorouridine; further: potency means the concentration at half of the fitted maximal effect; nearly all actives have a fitted effect of over 55% in size
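Reporter activity after DNA damage by 5-fluorouridine is monitored. Compound-treated cells incubate 16 hr at 37 °C, then ONE-Glo is added for 30 min before luminescence reading.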
Gal4-VP16 FLuc: Gal4-VP16 reporter inhibition counter-screen; Drosophila S2 Gal4-VP16 UAS-luciferase, luminescence, 20 h; Potency, µM (doses to about 53.6 µM), without a hit: top-dose activity, negative = inhibition, usual class: inhibitors; hit rate 3.5% among 310,000; AID 2546;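 further: Gal4-VP16 expression switched on by copper sulfate through the metallothionein promoter; potency means the concentration at half of the fitted maximal effect; nearly all actives have a fitted effect of over 50% in size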
DT40 TDP1 CPT: growth inhibition of DT40 Tdp1-/-;hTDP1 cells with camptothecin (screen for TDP1 inhibitors). Potency, µM (titrated, usually from 46.2 µM), without a hit: top-dose activity change, negative = growth inhibition, usual class: inhibitors. chicken DT40 Tdp1-/-;hTDP1 cells + 20 nM CPT, ATP luminescence, 48 h. hit rate 12% among 420,000; further: potency means the concentration at half of the fitted maximal effect; nearly all actives have a fitted effect of over 55% in size
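Cell growth measured by CellTiter-Glo luminescence after a minimum 48 h, 37 C compound exposure with 20 nM CPT in Tdp1-knockout DT40 cells stably expressing hTDP1, seeded 400/well; qHTS titration format.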
IL-1B inflam inh: inhibitors of inflammasome signaling (IL-1 beta secretion); THP-1 LPS/ATP IL-1B secretion, AlphaLISA, 16 h; stronger effect = lower value; activity change, % at 57.5 µM; hit rate 4.7% among 360,000; in the data active means activity change below about -50%; inconclusive means mostly about -30% to -49%
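Secreted IL-1B measured by AlphaLISA bead assay after 16 h compound exposure of THP-1 cells; compounds (final up to 57.5 uM) added 1 h before LPS (250 ng/mL) and ATP (1.25 mM) stimulation; lower signal means less secretion.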
TDP1 cell noCPT: qHTS for Inhibitors of human tyrosyl-DNA phosphodiesterase 1 (TDP1): qHTS in cells in absence of CPT; DT40 Tdp1-/- hTDP1 cells, no CPT, ATP luminescence, 48 h; AID 686978, 2013; Potency, µM (highest dose often 46.2 µM), for the others: top-dose activity change, negative = growth inhibition, usual class: inhibitors; hit rate 15% among 420,000; further: potency means the concentration at half of the fitted maximal effect; nearly all actives have a fitted effect of over 55% in size
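Chicken DT40 Tdp1-/- cells stably complemented with human TDP1 were seeded at 400 cells/well with DMSO in place of 20 nM camptothecin. After compound pinning, cells grew at least 48 hr at 37 °C; viability read by CellTiter-Glo luminescence.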
RORg inh: blocks mouse ROR gamma transcriptional activity. P51450. Drosophila S2 Gal4-RORgamma UAS-luciferase reporter, 20 h. Potency, µM (doses to about 53.6 µM), for the others: at the top dose activity change, negative = inhibition, hits mostly inhibitors. hit rate 5.4% among 310,000. AID 2551; further: potency means the concentration at half of the fitted maximal effect; nearly all actives have a fitted effect of over 60% in size
Target sequence (P51450 whole entry, looked up, the tested form may be a part): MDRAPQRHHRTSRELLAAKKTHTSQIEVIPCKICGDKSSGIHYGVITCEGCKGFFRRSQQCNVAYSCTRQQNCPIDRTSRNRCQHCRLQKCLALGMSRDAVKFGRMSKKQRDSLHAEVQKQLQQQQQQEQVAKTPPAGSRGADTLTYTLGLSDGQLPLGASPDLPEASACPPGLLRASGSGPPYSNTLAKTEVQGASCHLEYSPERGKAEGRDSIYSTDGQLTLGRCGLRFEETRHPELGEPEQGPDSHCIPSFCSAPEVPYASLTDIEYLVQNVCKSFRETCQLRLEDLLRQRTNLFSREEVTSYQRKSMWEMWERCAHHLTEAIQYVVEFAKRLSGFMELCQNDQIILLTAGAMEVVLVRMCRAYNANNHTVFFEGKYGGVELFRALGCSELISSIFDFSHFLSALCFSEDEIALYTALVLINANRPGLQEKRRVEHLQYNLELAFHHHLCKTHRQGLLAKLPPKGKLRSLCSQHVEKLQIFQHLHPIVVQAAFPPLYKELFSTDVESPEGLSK
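A Gal4/UAS one-hybrid system in insect cells: metallothionein-promoter Gal4–ROR gamma fusion plus Photinus luciferase reporter. Copper sulfate 700 uM final, 20 hr ambient incubation, luminescent detection after 10 min with reagent.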
An asterisk follows results filed as active; [ ] = remark or other dose. Shown are actives, neighbours in structure and some others; about 21% of the full set was active somewhere. Unless noted, the call rests on the fitted dose curve; in most records, active means well fitted curve in the direction sought with a large enough effect; inconclusive means small, poorly fitted or top-dose-only effect, or another doubt; inactive means no such curve, though single readings can be large; an effect the other way counts as inactive or inconclusive. On the % scale 0 is the no-effect control and ±100 the full control effect.

Results for Cc1cccc(NC(=O)Nc2nnc(N(C)C3CCCCC3)s2)c1C ?
DT40 TDP1 CPT: -2%; TDP1 cell noCPT: inconclusive

Results for COc1ccc([C@H]2[C@@H]3C=CCC[C@@]3(C)C(=O)N2Cc2ccccc2)cc1Cl ?
ELG1 DNA repair: 4%; Gal4-VP16 FLuc: 10%; DT40 TDP1 CPT: inconclusive; IL-1B inflam inh: -9; TDP1 cell noCPT: 21µM*; RORg inh: 4%

What do the screens show for `Cc1ccc(Cn2c(=O)c3cccnc3n(Cc3ccc(C)cc3)c2=O)cc1`?
DT40 TDP1 CPT: -27%; TDP1 cell noCPT: -19%

How did CC(=O)c1cn(CC(=O)Nc2c(C)cccc2C)c2ccccc12 do in these assays?
ELG1 DNA repair: 0%; Gal4-VP16 FLuc: 7.1µM*; DT40 TDP1 CPT: 10µM*; IL-1B inflam inh: -15; TDP1 cell noCPT: 8.2µM*; RORg inh: -18%

What do the screens show for `CC[n+]1c(C)cc2c(sc3ccccc32)c1C`?
ELG1 DNA repair: -11%; Gal4-VP16 FLuc: -7%; DT40 TDP1 CPT: 12µM*; IL-1B inflam inh: 6; TDP1 cell noCPT: 2.9µM*; RORg inh: 2%

What do the screens show for `CCCCn1nc2cc(C(=O)NCC34CC5CC(CC(C5)C3)C4)ccc2c1OC`?
ELG1 DNA repair: inconclusive; Gal4-VP16 FLuc: -12%; DT40 TDP1 CPT: 18µM*; IL-1B inflam inh: -2; TDP1 cell noCPT: inconclusive; RORg inh: 0%

Results for COC(=O)C(Cc1c[nH]c2ccccc12)NC(=O)c1cncc(Br)c1 (stereo not drawn) ?
ELG1 DNA repair: -2%; Gal4-VP16 FLuc: 6%; DT40 TDP1 CPT: -8%; IL-1B inflam inh: 26; TDP1 cell noCPT: 16%; RORg inh: inconclusive

What do the screens show for `CCN(CC)S(=O)(=O)c1ccc(N2CCOCC2)c(NC(=O)C(C)(C)C)c1`?
ELG1 DNA repair: 4%; Gal4-VP16 FLuc: 2%; DT40 TDP1 CPT: inconclusive; IL-1B inflam inh: -5; TDP1 cell noCPT: -16%; RORg inh: 25%

Results for COc1ccc(-c2oc(=O)c3cc(OC)c(OC)cc3c2/C=C/c2ccc(OC(C)=O)cc2)cc1 ?
ELG1 DNA repair: inconclusive; DT40 TDP1 CPT: 21µM*; IL-1B inflam inh: -25; TDP1 cell noCPT: 9.2µM*

What do the screens show for `O=c1[nH]c(CN2CCN(c3ccccc3)CC2)nc2scc(-c3ccccc3)c12`?
ELG1 DNA repair: -17%; Gal4-VP16 FLuc: -14%; DT40 TDP1 CPT: 13µM*; IL-1B inflam inh: 0; TDP1 cell noCPT: 5.2µM*; RORg inh: inconclusive

What do the screens show for `COc1ccc(-c2coc3c(C(=O)NCc4ccc(F)c(F)c4)cccc23)c(C)c1`?
DT40 TDP1 CPT: inconclusive; IL-1B inflam inh: inconclusive; TDP1 cell noCPT: 15µM*

Results for O=C1Nc2ccccc2SC1c1ccccc1 (stereo not drawn) ?
ELG1 DNA repair: 8%; Gal4-VP16 FLuc: -8%; DT40 TDP1 CPT: -5%; IL-1B inflam inh: -15; TDP1 cell noCPT: -18%; RORg inh: 19%

Results for COc1ccccc1C(CC(=O)O)c1ccc2c(c1)OCO2 (stereo not drawn) ?
ELG1 DNA repair: -1%; Gal4-VP16 FLuc: -8%; DT40 TDP1 CPT: -1%; IL-1B inflam inh: 43; TDP1 cell noCPT: 27%; RORg inh: 7%

How did CCCNC(=O)C1(C)CCCN(Cc2csc(-c3ccccc3)n2)C1 (stereo not drawn) do in these assays?
DT40 TDP1 CPT: inconclusive; IL-1B inflam inh: inconclusive; TDP1 cell noCPT: 21µM*

What do the screens show for `Cc1nc2ccc(F)cc2cc1C(=O)NCc1ccco1`?
ELG1 DNA repair: 2%; Gal4-VP16 FLuc: 16%; DT40 TDP1 CPT: -25%; IL-1B inflam inh: -16; TDP1 cell noCPT: -22%; RORg inh: 42%
